# A selection: hits, their analogues and other compounds. The true share with any hit is near 3.6%.
# HCT116 PTEN-null – growth suppressors of cells with PTEN tumor suppressor deletion | HCT116 PTEN-null viability, CellTiter-Glo, 60 h; stronger effect = lower value | viability, % at 10 µM | 1.2% of 140,000 active;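 active = viability at or below a set limit, 4 SD under the median of all tested compounds, cut at about 3.7% in these data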;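 note: PTEN knockout HCT116 line with beta catenin targeted HCT116 as companion control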
# bCat KO growth – beta-catenin-lacking colon tumor cell growth suppression. HCT116 beta-catenin knockout viability, CellTiter-Glo, 60 h; stronger effect = lower value. viability, % at 10 µM. 1.5% of 140,000 active. AID 818;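 active = viability at or under a set limit, the compound median less 4 SD, cut at about 6% in these data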;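 note: 0% = Hyamine 1622 control at 20 µM and 100% = untreated cell control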
# WT yeast gro inh – growth inhibition of WT yeast, mitochondrial fusion screen; mitochondrial fusion phenotypic screen, WT strain; inhibition, % at 10 µM; 2.1% of 190,000 active; AID 1362; in the data active = inhibition above about 58%; tested in S. cerevisiae
# DAT uptake mod – changed human dopamine transporter uptake under cocaine IC80. Q01959. LLC-PK1 hDAT cells, [14C]-dopamine uptake with cocaine IC80; actives deviate in either direction. B-score at 10 µM. 1.3% of 110,000 active. AID 449768;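 active = Z score or B-score, a plate-position-corrected score, falls beyond the plate's 99.7% confidence bounds, in either direction; inactive = both scores lie inside the 99.7% bounds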;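 note: scored against the spread of the other compound wells on the same plate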
# Target sequence (Q01959 whole entry, looked up): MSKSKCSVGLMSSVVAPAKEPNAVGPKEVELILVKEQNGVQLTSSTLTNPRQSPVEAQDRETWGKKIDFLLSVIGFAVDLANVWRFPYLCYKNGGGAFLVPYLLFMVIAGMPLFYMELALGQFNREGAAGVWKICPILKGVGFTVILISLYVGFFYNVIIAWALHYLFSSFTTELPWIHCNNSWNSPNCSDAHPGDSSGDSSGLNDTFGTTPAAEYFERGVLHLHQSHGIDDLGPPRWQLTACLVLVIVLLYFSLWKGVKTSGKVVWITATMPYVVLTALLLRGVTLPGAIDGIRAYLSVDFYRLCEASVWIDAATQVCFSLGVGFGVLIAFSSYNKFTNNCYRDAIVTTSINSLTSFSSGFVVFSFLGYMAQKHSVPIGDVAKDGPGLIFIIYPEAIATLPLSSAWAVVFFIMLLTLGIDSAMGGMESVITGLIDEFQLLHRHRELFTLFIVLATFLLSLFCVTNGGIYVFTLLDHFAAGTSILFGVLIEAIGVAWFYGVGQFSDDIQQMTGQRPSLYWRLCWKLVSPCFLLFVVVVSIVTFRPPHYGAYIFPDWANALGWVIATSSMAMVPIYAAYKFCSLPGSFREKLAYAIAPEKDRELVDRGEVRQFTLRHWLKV
# Numbers without * were called inactive; / = no result given.
SMILES,HCT116 PTEN-null,bCat KO growth,WT yeast gro inh,DAT uptake mod
OCCN(CCO)CC(O)COc1ccc(C23CC4CC(CC(C4)C2)C3)cc1 (centres undefined),6,12,95*,/
Cc1cc(N/N=C2/CCCc3ccccc32)nc2ccccc12,/,/,68,/
Cc1ccc(C(=O)CSc2nnc(-c3ccco3)n2Cc2ccccc2)cc1,82,82,-7,0.17
Cc1ccc(NC(=O)CCC(=O)OCC(=O)c2ccc(Oc3ccc([N+](=O)[O-])cc3)cc2)cc1C,89,80,66*,/
Cc1coc2c1C(=O)C(=O)c1c-2ccc2c1CCCC2(C)C,/,/,73*,1.3
CCOc1c(OC)ccc2c3c(c(=O)oc12)CCCC3,1.1*,0.5*,1,0.27
COc1ccc(C2C3=C(CC(C)(C)CC3=O)Nc3cc4c(cc32)OCO4)cc1 (centres undefined),83,86,5,2.5*
COCCN(C(=S)Nc1c(C)cc(C)cc1C)C(C)c1cccs1 (centres undefined),/,/,65*,/
CCc1cc(-c2n[nH]c(C)c2Oc2ccc(C(C)C)cc2)c(O)cc1O,61,54,86*,0.34
Nc1cc(=O)[nH]c(SCC(=O)Nc2cccc(Cl)c2Cl)n1,/,/,-10,/
CCN(CC)S(=O)(=O)c1cc(C(=O)Nc2ccccc2[N+](=O)[O-])ccc1Cl,2.5*,9,-2,/
Cc1ccc(C)c(N=Nc2nc3ccccc3n2C)c1,71,68,82*,-1.4
COc1ccc(/C=C/C(=O)Oc2cc(C)[nH]c(=O)c2[N+](=O)[O-])cc1OC,/,/,3,/
Cc1cccn2c(=O)c(/C=C(\C#N)S(=O)(=O)c3ccccc3)c(Oc3ccc(Cl)cc3)nc12,2.2*,3.6*,60*,/
c1ccc2sc(Sc3ncnc4sccc34)nc2c1,4,4.2*,-26,/
Clc1ccc2c(N/N=C/c3cccc(Br)c3)ccnc2c1,1.7*,2.2*,99*,/
Cc1nc2cc(NS(=O)(=O)c3ccc(Br)cc3)ccc2n1C,/,/,-4,/
COc1ccc(C)cc1N(C(=O)COc1cccc(F)c1)c1nc2ccccc2s1,58,62,36,/
CSCCC(NC(=O)c1ccccc1)C(=O)Nc1ccc(NC(C)=O)cc1 (centres undefined),105,100,-8,/
COC(=O)c1ccc(CSc2nnc(-c3ccc4c(c3)OCO4)n2-c2ccccc2)o1,96,91,6,/
COc1cc(Cl)cc(/C=C/c2ccc3ccccc3n2)c1OC(C)=O,32,37,60*,/
C#CC(CC)(CC)NC(=S)Nc1ccc(S(N)(=O)=O)cc1,90,81,4,/
COCCNS(=O)(=O)c1cccc2cccnc12,89,83,-4,-2.7*
CC(C)Cc1cc(C(=O)N2N=C(C(F)F)CC2(O)C(F)F)c2ccccc2n1 (centres undefined),88,91,9,-0.087
CCN(CC)CCNC(=O)CCCCn1c(=S)[nH]c2c([nH]c3ccc(OC)cc32)c1=O,99,88,6,2.6*
SMILES,HCT116 PTEN-null,bCat KO growth,WT yeast gro inh,DAT uptake mod
COc1ccc(-c2nc(CN3CCCCC3c3nccn3C)c(C)o2)c(C)c1C (centres undefined),/,/,75*,/
O=C(c1ccccc1)N1CCCCCC1,96,97,2,/
O=[N+]([O-])c1ccccc1/C=N/Nc1nc(N2CCCC2)nc(N2CCCC2)n1,/,/,17,/
Cc1ccc(N(CC(=O)NC(C)(C)C)C(=O)CNC(=O)c2cccs2)cc1C,/,/,4,/
Cc1cc(C)cc(NC(=O)c2ccc(Cn3nc(C)c(Cl)c3C)o2)c1,56,48,74*,2.4
NC(=O)CC(NC(=O)Cc1ccc(Br)cc1)c1ccc(NCCc2ccc(F)cc2)c([N+](=O)[O-])c1 (centres undefined),/,/,/,-0.42
Cc1nc(-c2ccccc2)cs1,89,100,-7,-1.7
Cc1ccccc1CSCCNC(=S)Nc1ccccc1,/,/,71*,/
CCN(CC)c1ccc(NC(=O)c2ccc(Br)o2)cc1,99,98,21,0.4
O=C(/C=C/c1ccc(Cl)cc1Cl)Nc1ccncc1,60,48,40,/
C[C@H](C(=O)C=[N+]=[N-])N1C(=O)c2ccccc2C1=O,108,96,7,-7.1*
O=C(O)CCCNC(=O)/C(=C\c1ccc(Cl)cc1)NC(=O)c1ccc(Br)cc1,/,/,-6,/
O=C(Nc1ccccc1)Nc1cc(OCC(F)(F)F)cc(OCC(F)(F)F)c1,1.9*,2.2*,86*,/
CC(=O)c1c(C)[nH]c(C(=O)Nc2nc(-c3ccc(Cl)cc3)cs2)c1C,67,71,86*,/
CCc1noc(C)c1C(=O)Nc1nc(-c2ccc(Cl)cc2Cl)cs1,81,85,54,/
CC(=O)Nc1sc2c(c1-c1nc3ccccc3s1)CCN(C(C)C)C2,/,/,58*,/
COc1ccc(N2C(C(C)=O)=NN(c3ccccc3)C2c2cccs2)cc1 (centres undefined),60,53,20,1.4*
CNc1nc(-c2ccccc2)nc(-c2ccc(OC)cc2)c1C#N,/,/,7,/
CCOC(=O)C1=C(C)NC(C)=C(C(=O)OC)C1c1cccc([N+](=O)[O-])c1 (centres undefined),87,87,16,1.5
CCC(=O)Nc1cccc(C(=O)/C=C/c2ccccc2)c1,1.4*,1.6*,18,0.27
CCn1c(NC(=O)c2ccc(F)cc2)c2ccccc2nc1=O,84,81,58*,-0.66
Cc1cc(C)c2c(=O)[nH]c(SCC(=O)c3ccc(F)c(C)c3)nc2n1,/,/,-2,/
COc1ccc(/C=C/C(=O)NCC(=O)N2CCC(N(C)CCN3CCOCC3)CC2)cc1OC,/,/,-11,/
Cc1n[nH]c(C)c1CCc1nc2c3ccccc3nc(SCC(=O)Nc3ccccc3F)n2n1,85,84,3,0.028

# Compound activity (PubChem BioAssay)
